Assay results published in PubChem BioAssay (NCATS).
Values joined by “and” are separate entries in the source; they are usually repeats but may differ in a detail not shown here. Identical values can stand only once. Results filed as inconclusive are left out. Active and inactive are the calls of the source. The call rests on the fitted dose curve.

Experiment: qHTS Assay for Lipid Storage Modulators (AID 1519); on activity change, negative = inhibition: on the % scale 0 is the no-effect control and ±100 the full control effect
Conditions: Drosophila S3 cells, BODIPY lipid droplet/cell ratio, laser cytometry, cells loaded with oleic acid
Description: NIH Molecular Libraries Probe Production Centers Network [MLPCN]
NIH Chemical Genomics Center [NCGC]
Assay Submitter (PI): Beller, Mathias; Max-Planck-Institut fur Biophysikalische Chemie
NCGC Assay Overview: Storing lipids as a reservoir for energy or the anabolism of elementary metabolites is a common feature of probably all cells and is conserved from bacteria to humans. The universal cellular lipid storage organelle is the so-called lipid storage droplet (LD). Although ubiquitous, LDs share a simple structure composed of a hydrophobic core that harbors the storage lipids, which is shielded by a droplet-specific phospholipid monolayer to which proteins are attached. The current model of LD biogenesis involves an incorporation of the lipid core into the membrane leaflets of the endoplasmic reticulum (ER) followed by a subsequent budding-like maturation of a LD, which ultimately pinches off. Once released, LD volume can increase by localized lipogenesis or fusion of existing droplets. Storage lipids are re-mobilized enzymatically by lipase activity. Lipase regulation in the adipocyte is heavily studied and involves multiple components including catecholamine signaling, the LD-associated proteins Perilipin and comparative gene identification-58 (CGI-58) and at least two lipases named hormone sensitive lipase (HSL) and adipocyte triglyceride lipase (ATGL). LD regulation outside of the adipocyte is poorly understood and only few components are known. However, there is an urgent need to learn more about ectopic fat depots as mislocalized storage of lipids, for example in the liver or muscle, is an eminent health problem associated with insulin resistance or the metabolic syndrome. We developed a laser-scanning cytometer assay to enable 1,536-well screening and combined the results of the small molecules screen with an RNAi database based on lipid storage.
NCGC Assay Protocol Summary:
We dispensed 4 uL of cells at 1.25 x 10^6 cells/mL into LoBase Aurora COC 1,536-well plates (black walled, clear bottom) with a bottle-valve solenoid-based dispenser (Aurora) to obtain 5,000 cells/well. Triacsin C (Sigma-Aldrich T-4540), an inhibitor of long-chain fatty acyl CoA synthetase that blocks synthesis of triglycerides, was used as a positive control for lipid under-storage. A total of 23 nL of compound solution of different concentrations were transferred to the assay plates using a Kalypsys pin tool equipped with a 1,536-pin array containing 10-nL slotted pins (FP1S10, 0.457-mm diameter, 50.8 mm long; V&P Scientific). One microliter of oleic acid (400 uM) was added, and the plate was lidded with stainless steel rubber gasket lined lids containing pinholes. […] Fluorescence was detected by excitation of the fluorophores with a 488-nm laser on an Acumen Explorer (TTP Lab Tech). The total intensity in channel 1 (500-530 nm) reflected lipid droplet accumulation. […] The ratio of the total intensity in PMT channel 1 over total intensity of channel 3 was also calculated. Percent activity was computed relative to an internal control (100% inhibited lipid droplet deposition due to the presence of 20 uM Triacsin C), which was added to 32 wells/plate.

[1] = measured here: cell count channel max response
[2] = measured here: lipid channel max response
Potency means the concentration at half of the fitted maximal effect.

| Structure (SMILES) | activity change, negative = inhibition (at 25.7 µM (top of the series)) | max response [1] | max response [2] | activity change, negative = inhibition (at 57.5 µM (top of the series)) | Potency |
| --- | --- | --- | --- | --- | --- |
| CN1[C@H]2CC(OC(=O)[C@@H](CO)c3ccccc3)C[C@H]1[C@H]1O[C@H]12 (some centres not stated) | -0.085% (inactive) | 9.59% | 10.6% | – | – |
| CN1C[C@H](CNC(=O)OCc2ccccc2)C[C@H]2c3cccc4c3c(cn4C)C[C@@H]21 | -3.64% (inactive) | -21.4% | -20.5% | – | – |
| C=CCN1CC[C@@]23c4c5ccc(O)c4O[C@H]2/C(=N\N=C2/CC[C@@]4(O)[C@H]6Cc7ccc(O)c8c7[C@@]4(CCN6CC=C)[C@@H]2O8)CC[C@]3(O)[C@@H]1C5 | – | 10.9% | 11.9% | 1.28% (inactive) | – |
| CC(=O)O[C@@H]1CN2CCC1CC2 | – | -10.5% | -8.98% | 2.83% (inactive) | – |
| N[C@@]1(C(=O)O)CC[C@H](C(=O)O)C1 | – | -9.77% and 22.3% and -1.79% | -7.89% and 39.1% and -2.3% | 1.47% (inactive) and 9.82% (inactive) and 2.9% (inactive) | – |
| CC(=O)N1CC[N+](C)(C)CC1 | – | -4.3% | -0.222% | 2.08% (inactive) | – |
| N[C@H](CCP(=O)(O)O)C(=O)O | – | 21.6% | 21.4% | 2.56% (inactive) | – |
| CC(C)(O)[C@@H]1[C@H]2OC(=O)[C@@H]1[C@]1(O)C[C@H]3O[C@]34C(=O)O[C@H]2[C@@]14C (tested in a mixture with another compound) | – | -8.87% | -11.1% | -0.708% (inactive) | – |
| NC(N)=Nc1ccc2[nH]c3c(c2c1)C[C@]1(O)[C@@H]2Cc4ccc(O)c5c4[C@]1(CCN2CC1CC1)[C@@H]3O5 | – | 2.17% | 1.06% | -1.94% (inactive) | – |
| C=CCN1CCC2(C)c3cc(O)ccc3CC1C2C (configuration not stated) | – | 24.1% | 21.8% | -2.86% (inactive) | – |
| CN1C(=O)CCS(=O)(=O)[C@H]1c1ccc(Cl)cc1 | – | -1.62% | 2.79% | -2.49% (inactive) | – |
| Cc1nc(N)sc1CCN | – | -8.41% | -2.18% | 3.05% (inactive) | – |
| CC[C@H](Oc1ccc(Cl)cc1)C(=O)OC1C[C@H]2CC[C@@H](C1)N2C (some centres not stated) | – | 16.1% | 28.8% | -0.561% (inactive) | – |
| CC1OC(=O)C(C(C)C)NC(=O)C(C(C)C)OC(=O)C(C(C)C)NC(=O)C(C)OC(=O)C(C(C)C)NC(=O)C(C(C)C)OC(=O)C(C(C)C)NC(=O)C(C)OC(=O)C(C(C)C)NC(=O)C(C(C)C)OC(=O)C(C(C)C)NC1=O (configuration not stated) | – | 0.207% | -94.2% | – | 316 nM (active) |
